# Source: PubChem (National Center for Advancing Translational Sciences (NCATS))
# TDP1 cell noCPT – qHTS for Inhibitors of human tyrosyl-DNA phosphodiesterase 1 (TDP1): qHTS in cells in absence of CPT. DT40 Tdp1-/- hTDP1 cells, no CPT, ATP luminescence, 48 h. 420,000 tested, 15% active. Potency, µM (top dose mostly 46.2 µM), actives largely listed as inhibitors. AID 686978, 2013; further: nearly all actives have a fitted effect of over 55% in size
#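 No-CPT arm: Tdp1-/-;hTDP1 DT40 cells (400/well) plus compounds, incubated ≥48 hr at 37 °C. Readout CellTiter-Glo luminescence.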
# HT1080 IDH1KD tx – kills HT-1080 cells with IDH1 knockdown. HT-1080 IDH1 knockdown viability, ATP luminescence, 48 h. Potency, µM (titrated, usually from 46.1 µM), actives largely listed as cytotoxic. 360,000 tested, 2% active. AID 686971
#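 In this qHTS, HT-1080 cells depleted of IDH1 are exposed for 48 h at 37 °C to compound titrations. Toxicity is scored from CellTiter-Glo luminescence, with DMSO as full viability and medium alone as none.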
# HT1080-NT tox – kills 2HG-producing HT-1080-NT fibrosarcoma cells. HT-1080-NT fibrosarcoma viability, CellTiter-Glo ATP luminescence, 48 h. Potency, µM (highest dose often 46.1 µM), most hits filed as cytotoxic. 360,000 tested, 1.6% active. AID 686970;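 further: NT is the 2HG producing partner of a matched IDH1 knockdown line; nearly all actives have a fitted effect of over 55% in size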
#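 Luminescent CellTiter-Glo readout after 48 hours of compound exposure at 37 degrees C defined viability of HT-1080-NT cells. Activity was normalized to DMSO wells and cell-free media wells; concentration-response curves were fitted and assigned curve classes.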
# KB-3-1 tox – kills parental KB-3-1 adenocarcinoma cells | 400,000 tested, 1.4% active | Potency, µM (highest dose often 46.1 µM), hits mostly cytotoxic | KB-3-1 viability, CellTiter-Glo ATP luminescence, 72 h; further: nearly all actives have a fitted effect of over 60% in size
#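 Viability of parental KB-3-1 cells, measured by CellTiter-Glo luminescence, followed a 72 h incubation at 37 °C with pinned compounds in phenol-red-free DMEM containing 10% FBS.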
# KB-V1 MDR tox – kills drug-selected multidrug resistant KB-V1 cells. AID 1347076. 400,000 tested, 3.4% active. KB-V1 MDR cells viability, CellTiter-Glo, 72 h. Potency, µM (series often up to 46.1 µM), usual class: cytotoxic; further: nearly all actives have a fitted effect of over 60% in size
#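 KB-V1 cells (P-gp-expressing MDR subline of KB-3-1) in phenol-red-free DMEM with 10% FBS were exposed to library compounds over a concentration series for 72 h at 37 degrees C. Viability read by CellTiter-Glo luminescence; concentration-effect curves fitted after normalization.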
# TDP1 cell CPT – DT40-hTDP1 cell growth loss with CPT; chicken DT40 Tdp1-/-;hTDP1 cells + 20 nM CPT, ATP luminescence, 48 h; Potency, µM (top dose mostly 46.2 µM), hits mostly inhibitors; 420,000 tested, 12% active; further: nearly all actives have a fitted effect of over 55% in size
#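 Chicken DT40 Tdp1-/- cells complemented with human TDP1, 400 cells/well, exposed to compounds plus 20 nM camptothecin for at least 48 h at 37 C; viability read as ATP content by CellTiter-Glo luminescence.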
# Numbers stand for hits; i = inactive; ? = inconclusive; nt = not tested or not shown; ! = not confirmed by another sample; [ ] = remark or other dose. The list is not random: actives were taken first. Their share in the collection is about 19%. The call rests on the fitted dose curve; in most records, active means well fitted curve in the direction sought with a large enough effect; inconclusive means small, poorly fitted or top-dose-only effect, or another doubt; inactive means no such curve, though single readings can be large; an effect the other way counts as inactive or inconclusive.
SMILES,TDP1 cell noCPT,HT1080 IDH1KD tx,HT1080-NT tox,KB-3-1 tox,KB-V1 MDR tox,TDP1 cell CPT
O=C(Oc1cccc2cccnc12)c1ccc(N2C(=O)C3C4CCC(C4)C3C2=O)cc1 (stereo not given),1µM,13µM,16µM,i,i,0.52µM
CCCOc1ccc(CNC(=O)Cn2cc3c(n2)-c2c(oc(C(=O)N4CCOCC4)c2C)CC3)cc1,23µM,nt,nt,nt,nt,?
Cc1ccc(-c2nc(=S)c3c(n2Cc2ccco2)CCCC3)cc1,?,i,i,i,i,?
O=[S+]([O-])(Nc1ccccc1F)c1cccc(NC/C=C/c2ccccc2)c1,nt,nt,nt,i,i,nt
Cc1cccc(N2CCN(C(=O)c3nn(C)c4c3CS(=O)(=O)c3ccccc3-4)CC2C)c1 (stereo not given),18µM,i,i,i,?,23µM
Cc1cccc(NC(=O)CSc2cc(C)c(C#N)c3nc4ccccc4n23)c1,12µM,i,?,i,i,18µM
COc1ccc(C(=O)N/N=C/c2ccc(OC(=O)c3ccccc3)cc2)cc1,i,i,i,i,i,i
CC1=[N+]([O-])C(C)(C)N(O)C1(C)C,i,i,i,i,i,i
O=C(CSc1cn(CCNC(=O)c2ccccc2F)c2ccccc12)Nc1ccccc1F,?,nt,nt,i,i,?
CN1C(=O)[C@@H]2C[C@@]3([C@@]45C[C@H]6C(=O)N(C)[C@@H](Cc7ccccc7)C(=O)N6[C@@H]4Nc4ccccc45)c4ccccc4N[C@H]3N2C(=O)[C@@H]1Cc1ccccc1,?,i,i,i,i,?
CC(=O)Nc1ccc(C(=O)Nc2nc(-c3ccccn3)cs2)cc1,14.6µM,i,i,i,i,16.4µM
O=C1NC(Cc2ccccc2)c2nc3cc(F)ccc3c(=O)n2-c2cc3ccccc3cc21 (stereo not given),5.8µM,16µM,?,?,?,5.2µM
Cc1ccccc1C(=O)Nc1ccc2nc(SCC(=O)N3CCc4ccccc43)sc2c1,3.7µM,nt,nt,i,i,5.2µM
COc1cc(Nc2ccc(S(=O)(=O)N3CCN(C)CC3)cc2[N+](=O)[O-])cc(OC)c1,?,i,i,i,i,?
COc1ccc(C(=O)c2c(C)c3ccccc3n2CC(O)CNC(C)C)cc1 (stereo not given),23µM,?,?,?,?,?
CCn1c(C2CC(=O)N(c3ccc(C)c(C)c3)C2)nc2ccccc21 (stereo not given),18µM,i,i,i,i,?
O=C1c2cccc3c(N4CCCCC4)ccc(c23)C(=O)N1c1ccc(O)cc1,23.1µM,i,i,i,i,?
COc1ccccc1C(=O)OCCc1ccccc1,i,i,i,?,?,i
NS(=O)(=O)c1ccc(NC(=O)C2Cc3ccccc3N2C(=O)c2ccccc2)cc1 (stereo not given),i,nt,nt,i,i,i
Cc1ccccc1C(=O)n1nc(-c2ccco2)nc1NCc1cccs1,?,nt,nt,i,i,13µM
COc1cccc(NC(=O)c2oc3ccc(S(=O)(=O)N4CCOCC4)cc3c2C)c1,13µM,i,i,i,?,15µM!
Cc1ccc(C)c(-c2nnc(NC(=O)c3ccc([N+](=O)[O-])o3)o2)c1,15µM,?,?,?,i,15µM
Cc1cccc(C)c1-n1nnnc1C(c1ccnc2ccccc12)N1CCN(C(=O)OCc2ccccc2)CC1 (stereo not given),16µM,i,i,?,i,?
CCc1cccc(-n2c(C)nc3c(cnn3-c3ccc(C)c(C)c3)c2=O)c1,23µM,nt,nt,?,i,i
Cc1ccc(N2CC(C(=O)Nc3ccc(Br)cc3)CC2=O)cc1 (stereo not given),i,nt,nt,i,?,i
SMILES,TDP1 cell noCPT,HT1080 IDH1KD tx,HT1080-NT tox,KB-3-1 tox,KB-V1 MDR tox,TDP1 cell CPT
COc1ccc(C(NC(=O)c2cc(OC)ccc2OC)c2ccccc2)cc1 (stereo not given),?,?,?,?,8.2µM,i
CSc1nnc2c3c4c(sc3nc(-n3nc(C)cc3C)n12)COC(C)(C)C4,29µM,i,i,i,i,?
COc1cc2ccccc2cc1C(=O)Nc1ccc2oc(-c3cc(Br)ccc3Cl)nc2c1,i,nt,nt,i,i,?
O=C(c1ccccc1)[C@@H]1[C@@H]2C(=O)N(c3ccc(F)cc3)C(=O)[C@@H]2C2CCCN21 (stereo not given in full),?,23µM,?,?,i,?
CN(C)c1ccc(C=Nc2ccccc2)cc1,i,i,i,i,i,i
COc1ccc2[nH]cc(CCNc3cc(-c4ccccc4C)ncn3)c2c1,16µM,nt,nt,nt,nt,9.2µM
Cc1oc(-c2ccccc2F)nc1CS(=O)CC(=O)NC(C)C (stereo not given),i,nt,nt,i,i,i
COc1ccc(C2=NN(C(=O)CSc3nc(=O)n4cccc(C)c4n3)C(c3ccc(C)cc3)C2)cc1 (stereo not given),?,i,i,i,i,?
COC(=O)[C@H]1C[C@H]1[C@@H](NC(=O)c1ccc[nH]1)c1ccccc1,i,i,i,i,i,i
O=C(NCCNC(=O)c1cccnc1)c1ccc(Br)cc1,i,i,i,i,?,i
O=C(Nc1ccc2nccnc2c1)N1CCCCCC1,i,nt,nt,i,i,?
CCOc1cccc(-c2nnc3sc(COc4ccc(C)cc4)nn23)c1,i,i,i,i,i,i
COc1ccc(CN2C(=O)C(C)Nc3ncnc(N4CCOCC4)c32)cc1 (stereo not given),?,15µM,?,?,18µM,?
CCc1ccc(NC(=O)CSc2cn(CC(=O)N3CCOCC3)c3ccccc23)cc1,?,nt,nt,nt,nt,i
CCc1ccc(NC(=O)CSc2nc(C)c(C(=O)Nc3ccc(Cl)cc3)c(-c3ccc(OC)cc3)c2C#N)cc1,i,nt,nt,i,i,?
Cc1cc(I)ccc1Nc1nc(NCCN2CCOCC2)nc(N2CCOCC2)n1,5.62µM,nt,nt,?,i,3.16µM
Cc1ccc(NC(=O)C(=O)NCC(c2cccnc2)N2CCN(C)CC2)cc1C (stereo not given),i,nt,nt,i,i,i
CS(=O)(=O)N1CCC2(CCN(c3ccccc3)CC2)CC1,?,nt,nt,nt,nt,i
Cc1ccc(-c2nc3cc(NC(=O)c4cc(Br)ccc4Cl)ccc3o2)cc1,4.6µM,nt,nt,i,i,5.8µM
